Source: PubChem BioAssay
NS1 function inh = qHTS Assay for Inhibitors of Influenza NS1 Protein Function | Potency, µM (series often up to 46.1 µM), for the others: top-dose activity, positive = more growth | 270,000 compounds, 0.4% hits | AID 2326, 2010; note: actives are rising curves; nearly all actives have a fitted effect of over 50% in size
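A cell-based growth assay was used: compounds that relieve NS1-induced slow growth of budding yeast raise OD600. Assay medium was yeast nitrogen base with ammonium sulphate and -URA supplement, pH 6.0, with 2% galactose.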
Pf growth 48h = Primary qHTS for delayed death inhibitors of the malarial parasite plastid, 48 hour incubation; P. falciparum luciferase growth in erythrocytes, 48 h; Potency, µM (top dose mostly 28.7 µM), inactives show top-dose activity change, negative = inhibition, most hits filed as inhibitors; 310,000 compounds, 5.9% hits; active = well fitted inhibition curve with a large enough effect; inconclusive = small, poorly fitted or top-dose-only effect, or another doubt; inactive = no such curve, though single readings can be large or run the other way; note: % is set by controls: 0 for no effect and ±100 for the full control effect
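Luciferase-expressing parasites in RBCs, 2% Hct / 0.1% parasitemia final; RPMI 1640 + 0.5% Albumax; 37 C, 5% CO2, one generation; luminescence read-out, lower signal = inhibition.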
RE007 growth inh = qHTS Assay for Inhibitors of the HIV-1 protein Vpr; S. pombe RE007 Vpr strain, BacTiter-Glo ATP luminescence, 24 h; Potency, µM (series often up to 92.2 µM), for the others: top-dose activity change, negative = less growth, hits mostly inhibitors; 360,000 compounds, 0.21% hits; active = well fitted falling curve with a large enough effect; inconclusive = small, poorly fitted or top-dose-only effect; inactive = no such curve, though single readings can be large or run the other way; note: % is set by controls: 0 for no effect and ±100 for the full control effect; nearly all actives have a fitted effect of over 50% in size
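Fission yeast RE007 carrying one integrated HIV-1 vpr copy, seeded at OD 0.01 in PMG+AL medium with 23 nL pinned compound. Grown 24 h at 30 degrees; viability read by BacTiter-Glo luminescence after 5 min.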
SARS PLpro yeast = qHTS of Yeast-based Assay for SARS-CoV PLP; S. cerevisiae expressing SARS-CoV PLpro, growth rescue; 330,000 compounds, 0.19% hits; Potency, µM (top dose mostly 32.9 µM), for inactives: at the highest dose activity, positive = growth rescue, usual class: activators; AID 485353, 2010; note: 0% is about no effect; nearly all actives have a fitted effect of over 55% in size
Pf growth 96h = Primary qHTS for delayed death inhibitors of the malarial parasite plastid, 96 hour incubation | P. falciparum luciferase reporter growth, 96 h | Potency, µM (highest dose often 28.7 µM), inactives show at the top dose activity change, negative = inhibition, most hits filed as inhibitors | 320,000 compounds, 6.9% hits | AID 504834, 2011; active = well fitted inhibition curve with a large enough effect; inconclusive = small, poorly fitted or top-dose-only effect, or another doubt; inactive = no such curve, though single readings can be large or run the other way; note: % is set by controls: 0 for no effect and ±100 for the full control effect
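Two-generation exposure (96 h) targets delayed-death phenotype. Reporter parasites carrying integrated firefly luciferase, in red cells at 2% hematocrit and 0.05% parasitemia final, kept at 37 C, 5% CO2; luminescence loss indicates inhibition.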
Numbers without * were called inactive; ? = inconclusive; nt = no result given; [ ] = dose if it differs, or a comment. Only some compounds are listed: those with a hit (about 9.5% of all), similar ones and a draw of the others. Unless noted, calls come from the whole dose curve. Potency is the fitted concentration of half-maximal effect.

SMILES	NS1 function inh	Pf growth 48h	RE007 growth inh	SARS PLpro yeast	Pf growth 96h
O=C(Nc1ccncc1)Nc1cccc(C(F)(F)F)c1	7.9%	?	-0.7%	?	?
CC(C)C[C@H](NC(=O)C1CC(=O)N(c2ccc(F)cc2)C1)C(=O)N1CCCCC1 (stereo partly specified)	-9.5%	-7.7%	-8.1%	-5.1%	1.8%
Cc1cc(CNC(=O)CC2C(=O)NCCN2Cc2ccccc2)nn1C (stereo unspecified)	-1.0%	-8.8%	-6.0%	-1.6%	?
COc1cc(/C=C2\SC(=S)N(NS(=O)(=O)c3ccc(C)cc3)C2=O)ccc1O	-35.6%	?	-8.7%	-1.1%	13.6%
O=C(CC1CCCCC1)Nc1ncn[nH]1	5.7%	0.0%	4.8%	-4.2%	2.94µM*
CCOc1ccc(-c2nnn(CC(=O)Nc3cccc(OC)c3)n2)cc1OCC	4.1%	-23.4%	8.1%	-1.3%	11.7µM*
Cc1[nH]c2ccc(C(=O)Nc3ccncc3)cc2c1C	1.5%	?	-16.9%	-1.6%	11.7µM*
CCOC(=O)CNC(=O)CSc1nc(-c2ccc(OC)cc2)ns1	nt	32.4%	-18.1%	-0.9%	133.0%
CCN(CC)C(=O)C1=C(C)N(Cc2ccc(C(C)(C)C)cc2)C(=O)C(CC(=O)NCCCN(C)C)C1 (stereo unspecified)	nt	nt	2.5%	nt	nt
COc1ccc(NC(=O)CN(C)CC(=O)NC(=O)NC2CCCCC2)cc1	nt	-12.9%	-9.2%	3.2%	0.4%
CC(C)N1CCN(Cc2c[nH]c3ccccc23)CC1CCO (stereo unspecified)	?	17.6%	-25.2%	nt	1.2%
CCC(C)c1ccc(NC(=O)Nc2cccnc2)cc1 (stereo unspecified)	-52.4%	?	-8.2%	1.4%	5.9%
CC1(C(=O)NCCCN2CCCC2=O)CCN1CCc1ccccc1 (stereo unspecified)	nt	nt	-6.1%[18.4 µM]	nt	nt
COc1ccccc1C(=O)Nc1c(C(=O)N(CCN(C)C)Cc2ccco2)oc2ccccc12	-26.9%	?	23.3%	1.5%	10.4µM*
O=C(CNc1cccc(S(=O)(=O)N2CCOCC2)c1)Nc1cccc(Br)c1	nt	6.57µM*	-4.1%	-1.1%	9.28µM*
COc1ccccc1NS(=O)(=O)c1cc(NC(=O)CCNC(C)=O)ccc1N1CCCCC1	nt	?	3.1%	2.1%	10.4µM*
COC(=O)[C@H](Cc1ccccc1)NC(=O)c1cc(COc2c(F)cccc2F)on1	10.2%	40.6%	4.9%	-25.4%	11.7µM*
O=C(NC(=S)Nc1ccc(O)cc1)c1ccccc1Cl	5.6%	99.3%	-1.9%	-2.2%	-4.3%
COC(=O)c1sccc1NC(=O)c1ccccc1	nt	?	?	-7.9%	0.0%
CCN=c1scc(C)n1/N=C/c1cc(Br)c(O)c(Br)c1	nt	?	-23.8%	-3.1%	?
CCc1ccc(NC(=O)[C@@H](NC(=O)[C@@H]2Cc3ccccc3CN2)C(C)CC)cc1 (stereo partly specified)	14.5%	7.38µM*	-12.5%	-5.2%	?
CC(C)Oc1ccc(S(=O)(=O)N2CCOCC2)cc1NC(=O)C1=NN(c2ccccc2)C(=O)CC1	nt	3.7µM*	-0.2%	3.6%	1.65µM*
O=C(Cc1cccc(NC(=O)C2CCCN(C(=O)C3CC3)C2)c1)Nc1cccc(C(=O)N2CCCCC2)c1 (stereo unspecified)	nt	nt	6.0%	nt	nt
CCOC(=O)c1nc2cc3n(c(CC(C)C)c-2c1C)CC(C)=C3C	14.3%	1.17µM*	4.3%	3.6%	3.29µM*
CCCCNC(=O)C1(C)CCCCN1C(=O)c1ccc2sccc2c1 (stereo unspecified)	nt	nt	-4.8%[18.4 µM]	nt	nt
SMILES	NS1 function inh	Pf growth 48h	RE007 growth inh	SARS PLpro yeast	Pf growth 96h
Cc1noc(C)c1C(=O)N1CCC1(C)C(=O)NS(=O)(=O)c1cccs1 (stereo unspecified)	nt	nt	5.1%	nt	nt
Cc1cc(/C=C2\SC(N)=NC2=O)c(C)n1-c1ccc(F)cc1	-1.5%	?	-7.8%	0.4%	?
FC(F)(F)c1nc(SCc2ccc(Cl)cc2)n[nH]1	-5.6%	nt	nt	nt	nt
CCOc1ccc(NC(=O)N(CCN2CCOCC2)Cc2ccc3c(c2)CCCN3CC)cc1	-8.1%	?	22.4%	-4.7%	73.4%
COc1ccc(C(C(=O)NC(C)(C)C)N(CCc2ccccc2)C(=O)CCC(=O)Nc2cc(C)on2)cc1 (stereo unspecified)	14.4%	11.7µM*	7.7%	1.1%	1.8%
Cc1ccc(-c2cc(C(=O)N/N=C/c3ccc([N+](=O)[O-])o3)c3ccccc3n2)o1	-4.6%	-25.3%	-16.4%	-6.8%	3.29µM*
Cc1ccc(N(Cc2ccccc2)C(=O)c2cc(S(=O)(=O)N3CCOCC3)ccc2Cl)cc1	nt	?	4.7%	6.7%	13.1µM*
CC(NC(=O)Cc1ccc(NS(=O)(=O)c2cccc(C(F)(F)F)c2)cc1)c1ccccn1 (stereo unspecified)	21.2%	?	6.2%	13.9%	?
CCCCC(=O)Nc1cccc(NC(=O)c2cccnc2Cl)c1	1.9%	32.8%	10.1%	0.8%	-3.1%
COc1ccc([C@@H]2[C@@H]3C(=O)N(C(C)(C)C)C(=O)[C@@H]3[C@]3(Cc4ccc(Cl)cc4)C(=O)N(c4cccc(Br)c4)C(=O)N23)cc1	4.6%	?	-4.2%	5.7%	?
O/N=C/c1ccc2cccc(OCc3ccccc3)c2n1	-6.2%	8.6%	-2.2%	-4.5%	-1.4%
N#CC1=C(N)C(C#N)(C#N)[C@H](c2cccnc2)[C@H]2CN(C(=O)OCc3ccccc3)CC=C12	-3.5%	?	-10.9%	9.6%	13.1µM*
CCCCSc1nc2ccc(Nc3nc(N4CCOCC4)nc(N4CCOCC4)n3)cc2s1	?	?	3.7%	3.7%	?
CCOCCOC(=O)CCSc1n[nH]c(=O)[nH]c1=O	-1.5%	13.6%	-5.4%	-2.4%	10.4µM*
CCOc1cc(C(=O)N2CCC(CC3CC(c4ccc(Cl)cc4)=NO3)(C(=O)NCC3CCCCC3)CC2)cc(OCC)c1OCC (stereo unspecified)	2.0%	0.294µM*	-6.9%	0.7%	0.233µM*
C=CCc1cccc(CNc2nc3ccccc3n2C)c1O	-16.3%	?	-19.5%	1.1%	?
CC(C)CN1CCN(Cc2c[nH]c3ccccc23)CC1CCO (stereo unspecified)	?	9.5%	-6.9%	3.3%	9.28µM*
CCOC(=O)c1cnc2ccc(OC)cc2c1Nc1ccc(N2CCN(C)CC2)cc1	-1.7%	1.65µM*	-10.1%	-0.4%	0.928µM*
O=C(CSc1nnc(Cc2cc(=O)[nH]c(=O)[nH]2)n1-c1ccc(Cl)cc1)N1CCc2ccccc21	-2.3%	2.94µM*	nt	1.7%	?
CCOC(=O)c1c(C)nc(-c2ccccc2)nc1N	-9.0%	184.7%	?	1.3%	10.4µM*
